Assay results: paper PMC4336329 (PLoS ONE, 2015)
Out of some 310,000 compounds screened, about 14,000 (4.5%) showed an effect of 50% or more. The effect is printed as a negative number. The sample as a whole holds a higher share of strong results than the screen did.

The compounds below were run against human ether-à-go-go-related gene (hERG) potassium channel (human, UniProt Q12809) (assay: primary screen, population patch clamp on CHO cells stably expressing hERG; higher = less effect of the substance).
Chain of human ether-à-go-go-related gene (hERG) potassium channel (Q12809 whole entry, looked up): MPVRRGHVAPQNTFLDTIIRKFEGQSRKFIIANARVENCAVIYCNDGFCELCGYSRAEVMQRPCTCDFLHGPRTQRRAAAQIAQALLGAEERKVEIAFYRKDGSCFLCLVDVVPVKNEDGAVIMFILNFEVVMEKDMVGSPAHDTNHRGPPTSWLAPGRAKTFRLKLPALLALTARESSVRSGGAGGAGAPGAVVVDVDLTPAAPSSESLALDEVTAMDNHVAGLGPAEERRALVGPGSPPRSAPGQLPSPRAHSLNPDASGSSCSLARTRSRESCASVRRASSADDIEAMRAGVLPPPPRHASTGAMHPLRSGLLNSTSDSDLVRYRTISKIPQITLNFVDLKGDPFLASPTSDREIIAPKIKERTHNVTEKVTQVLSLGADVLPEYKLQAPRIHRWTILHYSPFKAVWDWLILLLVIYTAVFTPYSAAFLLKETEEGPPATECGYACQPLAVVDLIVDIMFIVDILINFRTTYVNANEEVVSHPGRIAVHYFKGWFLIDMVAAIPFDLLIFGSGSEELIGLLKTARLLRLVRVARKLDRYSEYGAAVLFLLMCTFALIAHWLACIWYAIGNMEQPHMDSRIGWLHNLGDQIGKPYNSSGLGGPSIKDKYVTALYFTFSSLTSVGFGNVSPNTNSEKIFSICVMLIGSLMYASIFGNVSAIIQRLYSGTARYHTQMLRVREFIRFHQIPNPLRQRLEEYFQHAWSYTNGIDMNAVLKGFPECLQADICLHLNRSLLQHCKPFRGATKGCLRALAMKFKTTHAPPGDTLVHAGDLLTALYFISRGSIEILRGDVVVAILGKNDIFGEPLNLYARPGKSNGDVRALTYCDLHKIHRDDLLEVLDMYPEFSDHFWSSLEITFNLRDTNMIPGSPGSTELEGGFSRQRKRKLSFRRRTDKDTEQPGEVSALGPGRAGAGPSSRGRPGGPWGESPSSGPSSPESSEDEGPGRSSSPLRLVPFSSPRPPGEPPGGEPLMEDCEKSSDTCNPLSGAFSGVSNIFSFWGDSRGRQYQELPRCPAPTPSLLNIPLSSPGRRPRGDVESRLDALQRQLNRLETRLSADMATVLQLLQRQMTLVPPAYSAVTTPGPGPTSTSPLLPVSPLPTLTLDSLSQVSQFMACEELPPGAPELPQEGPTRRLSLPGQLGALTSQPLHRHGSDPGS
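Note: peak tail current of the secondary pulse compared with the same well before compound.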

| SMILES | hERG current change (%, negative = inhibition) at 10uM |
| --- | --- |
| CC(C)N(Cc1nc(-c2ccc(Cl)cc2)no1)C(=O)c1cccs1 | -8.63% |
| COCCCNC(=O)c1c(N)n(-c2ccc(S(N)(=O)=O)cc2)c2nc3ccccc3nc12 | 0.473% |
| Cc1ccc(C)c(N2CCN(C(=O)c3ccc(N4CCOCC4)c([N+](=O)[O-])c3)CC2)c1 | -21.2% |
| O=C(NCCCN1CCOCC1)c1sc2cc(F)ccc2c1Cl | -44% |
| Cn1c(=O)c(=O)n(C)c2cc(S(=O)(=O)CCC(=O)Nc3ccc(F)cc3)ccc21 | -2.6% |
| Cc1ccc(CS(=O)Cc2ccc(C(=O)NC3CCCCCC3)o2)cc1 (stereo not shown) | 8.98% |
| O=C(O)c1cc(-c2cccs2)nc2ccc(F)cc12 | 13.2% |
| Cc1cc(C)cc(NC(=S)NC2CC3CCC(C2)N3Cc2ccco2)c1 (stereo not shown) | -71.5% |
| COCCNC(=O)c1c(NC(=O)c2ccco2)n(Cc2ccccc2)c2nc3ccccc3nc12 | -16.9% |
| C/C(=N\NC(=S)NCC(C)(C)C)c1cc(F)cc(F)c1O | 17.2% |
| Cc1ccc(Nc2ccc(C(=O)O)cc2[N+](=O)[O-])cc1 | 15.1% |
| Cc1ccc(CNC(=O)CCSCc2ccc(C)cc2)cc1 | -2.27% |
| Clc1ccccc1Cn1nnc2c(Nc3ccccc3)ncnc21 | -0.775% |
| O=C1/C(=C\c2cccnc2)CN(Cc2ccccc2)C/C1=C\c1cccnc1 | -29.4% |
| CC(=O)N/C(=C\c1ccccc1)C(=O)OCC(=O)c1ccccc1 | 9.41% |
| O=C1NC2(CCc3ccccc3C2)C(=O)N1CCOc1cccc(Cl)c1 (stereo not shown) | -51.1% |
| O=C(Cc1ccc(Cl)cc1)Nc1ccc(SC(F)F)cc1 | -1.83% |
| COc1cc(C(=O)N(C)CCOc2ccc(C)cc2)ccc1OC1CCN(C(C)=O)CC1 | 8.41% |
| CC(=O)O[C@H]1C(=O)[C@@]2(C)C([C@H](OC(=O)c3ccccc3)[C@]3(O)C[C@H](OC(=O)[C@H](O)[C@@H](NC(=O)Cc4ccccc4)c4ccccc4)C(C)=C1C3(C)C)[C@]1(OC(C)=O)CO[C@@H]1C[C@@H]2O (stereo partly shown) | 16.6% |
| COc1cccc(NC(=O)c2cccnc2)c1 | 11.2% |
| COc1ccccc1-c1nnc(NC(=O)C2=COCCO2)o1 | 14.3% |
| CN(CC(=O)N1CCc2ccccc21)S(=O)(=O)c1ccc(Cl)cc1 | -51.2% |

| SMILES | hERG current change (%, negative = inhibition) at 10uM |
| --- | --- |
| CCOC(=O)CC1C(=O)NCCN1C(=O)c1ccc(C)cc1 (stereo not shown) | 14.9% |
| CN1C[C@@H]2C(c3ccccc3)C3(c4ccc(C#N)cc4)CC2(C3)[C@H]1c1ccccc1 (stereo partly shown) | -32.5% |
| CCOC(=O)CSc1ccc2nnc(-c3ccncc3)n2n1 | -31.4% |
| CCc1ccc(CN(C)C(C)C(=O)NCc2ccccc2)cc1 (stereo not shown) | -23.5% |
| Cc1cc(=O)c2cc(Br)ccc2n1CC(=O)NCc1ccccc1 | -12.8% |
| CC(=O)Nc1cccc(C(=O)NCC2(N3CCCCC3)CCCCC2)c1 | 19.4% |
| Cc1ccc(C)c(N2CCN(C(=O)CCCOc3cc(=O)n(C)c4ccccc34)CC2)c1 | -40.8% |
| O=c1[nH]c(-c2ccccn2)nc2ccccc12 | -3.46% |
| CCOc1ccc2nc(N3CCCC(C(=O)NCCCN4CC(C)CC(C)C4)C3)sc2c1 (stereo not shown) | -48.8% |
| O=C(c1cc2c(s1)-c1ccccc1OC2)N1CCCC1 | -4.69% |
| CC1CCCN(S(=O)(=O)c2ccc3c(c2)c(=O)nc2ccc(Cl)cn23)C1 (stereo not shown) | -10.5% |
| COc1ccc(NC(=O)COc2cccc(-n3cnnn3)c2)cc1 | -54.3% |
| CCN(C1CCS(=O)(=O)C1)S(=O)(=O)c1cccs1 (stereo not shown) | 14.8% |
| CCOCCCNC(=O)C(c1ccccc1)N(Cc1cccs1)C(=O)c1ccccc1O (stereo not shown) | 14.3% |
| COc1ccc(-c2nnc(-c3ccc(N)cc3)o2)cc1 | -5.64% |
| N=c1c2ccccc2nc2n1CCCCCCCCCCC2 | -62% |
| Cc1cc(C)c(-n2c(C)cc(/C=C3/NC(=O)NC3=O)c2C)c(C)c1 | -9.75% |
| COc1ccc(P(=O)(COc2ccc([N+](=O)[O-])cc2)c2ccc(OC)cc2)cc1 | -71% |
| CCOC(=O)N1CCC(Nc2c(OCC)c(=O)c2=O)CC1 | 3.96% |
| CCN(CC)c1ccc(NC(=O)CN2CCN(CC(=O)Nc3ccccc3F)CC2)cc1 | -64.9% |
| CCOC(=O)N1CCN(/C=C(\C#N)c2nc3ccccc3s2)CC1 | -58.5% |
| CCOC(=O)c1[nH]c(C)c(/C(O)=C2\C(=O)C(=O)N(CCCN(C)C)C2c2cccnc2)c1C (stereo not shown) | 4.27% |

| SMILES | hERG current change (%, negative = inhibition) at 10uM |
| --- | --- |
| O=C(COC(=O)c1cccc(S(=O)(=O)NCc2ccccc2)c1)NCC1CCCO1 (stereo not shown) | 3.36% |
| CN(C)CCN(C(=O)c1ccc2c(c1)CCCC2)c1nc2c(F)cccc2s1.Cl | -14.6% |
| COc1ccc(C2NS(=O)(=O)OCC2C)cc1 (stereo not shown) | 16.4% |
| Cc1ccc(S(=O)(=O)Nc2ccc(-c3ccc4nncn4n3)cc2)cc1 | -9.23% |
| COc1cc(C2(c3ccc(O)c(OC)c3)C(=O)N(C)c3ccc(C)cc32)ccc1O | -19% |
| CC1Cc2nc(SCC(=O)Nc3nccs3)n(Cc3ccccc3)c(=O)c2S1 (stereo not shown) | 2.84% |
| O=C(O)c1csc(Cc2ccccc2)n1 | 15.1% |
| C/C(=N/NS(=O)(=O)c1ccc(C(C)(C)C)cc1)c1ccc2c(c1)OCO2 | -3.17% |
| c1ccc2sc(NC3=NCN(Cc4ccc5c(c4)OCO5)CN3)nc2c1 | 4.28% |
| CCOC(=O)C1=C(C)N=c2s/c(=C\c3cccc(OCC(=O)O)c3)c(=O)n2C1c1ccccc1OC (stereo not shown) | 28.7% |
| O=C(Nc1ccc2nn(-c3ccccc3)nc2c1)c1ccco1 | 7.51% |
| O=C(NCCN1CCOCC1)c1cc2ccccc2oc1=O | -1.87% |
| Nn1c(SCC(=O)N2CCCc3ccccc32)nnc1-c1ccccc1 | 2.21% |
| CCOc1ccc2nc(C)cc(C(=O)O)c2c1 | -2.09% |
| CC(C)Sc1nsc2nc(=O)c(/C=C3\C=Nc4ccccc43)c(N)n12 | 11.7% |
| N#Cc1ccc(-n2c(-c3ccccc3)nnc2-c2ccccc2)cc1C#N | -15.5% |
| Clc1cccc(CN2CCN(c3nc4nonc4nc3NC3CC3)CC2)c1 | -65.4% |
| O=C(c1ccc2c(c1)OCO2)C1CCCN(Cc2cccc(C(F)(F)F)c2)C1 (stereo not shown) | -20.5% |
| Oc1ccc(N2CCN(CC(O)c3ccccc3)CC2)cc1 (stereo not shown) | 10.4% |
| CCC(Cc1c(I)cc(I)c(N)c1I)C(=O)O (stereo not shown) | -0.155% |
| OCCCNc1ncnc2sc3c(c12)CCN(Cc1ccccc1)C3 | -37.9% |
| O=[N+]([O-])c1ccc(SCCc2cc[nH+]cc2)cc1.[Cl-] | -53.7% |

| SMILES | hERG current change (%, negative = inhibition) at 10uM |
| --- | --- |
| Cc1ccc(NS(=O)(=O)c2ccc(C)c(C(=O)N3CCN(C)CC3)c2)cc1.Cl | -14.8% |
| COc1ccc(NC(=O)c2cn(CCC#N)nc2-c2cc3ccccc3o2)cc1 | -0.308% |
| COc1ccc(C(=O)N/C(=C/c2cccs2)C(=O)NC(C)(C)C)cc1OC | 5.42% |
| CCOC(=O)c1c(CN2CCCCC2)n(C)c2cc(Br)c(OC)cc12 | -31.7% |
| COc1ccc2[nH]c(=O)c(CN(CCN3CCCC3)C(=O)Nc3ccccc3Cl)cc2c1 | -47.6% |
| C/C=C/C(=O)N1c2ccccc2C(C)=CC1(C)C | 3.41% |
| CN(C)CCCNC(=O)/C(=C/c1ccc(-c2ccc([N+](=O)[O-])cc2)o1)NC(=O)c1ccccc1 | -73.6% |
| COc1ccc2occ(C(=O)c3ccccc3)c2c1 | -15.3% |
| CCOC(=O)CN1CCC(c2cc(-c3ccc(Cl)cc3)n[nH]2)CC1 | -12.5% |
| Cc1ccc(NC(=O)/C(=C/c2ccc([N+](=O)[O-])cc2)NC(=O)c2ccccc2)cc1 | -12% |
| CCN1CCc2nc(NC(=O)c3cc(F)c(F)cc3Cl)sc2C1 | -34.2% |
| CCOC(=O)N1CCN(Cc2nc3ccc([N+](=O)[O-])cc3c(=O)n2-c2ccccc2F)CC1 | -69.9% |
| COc1ccc(/C=C/C(=O)Nc2ccccc2C(=O)O)cc1 | 7.91% |
| O=C(OCC(=O)N1CCc2ccccc2C1)c1ccc(N2CCOCC2)c([N+](=O)[O-])c1 | -51% |
| COc1ccccc1Nc1nc(N)nc(CSC(=S)N2CCCCC2)n1 | 0.598% |
| Cc1ccc(NCCC(=O)c2ccc(Br)cc2)cc1 | 0.444% |
| CCOC(=O)CC(=O)CSc1nc2sc(C)cc2c(=O)n1Cc1ccco1 | -51.5% |
| Cc1cc(C)c2nc(N3CCC(C(=O)NCCN4CCOCC4)CC3)sc2c1 | -10.5% |
| CN(C)C1=NCCN1CCC1CCCC1 | 1.87% |
| CCCOc1ccccc1C1NC(=O)NC(C)=C1C(=O)OCc1ccccc1 (stereo not shown) | 6.23% |
| CCOc1ccc2oc(C(=O)NC3CCN(Cc4ccccc4)CC3)c(C)c2c1.Cl | -15.1% |
| COc1cccc(Cn2nc(C(=O)O)c3ccccc3c2=O)c1 | 9.63% |
